From PubChem BioAssay (NCATS)
Inconclusive results are not listed. The source made the active and inactive calls. Unless noted, the call rests on the fitted dose curve; in most records, active means well fitted curve in the direction sought with a large enough effect; inconclusive means small, poorly fitted or top-dose-only effect, or another doubt; inactive means no such curve, though single readings can be large; an effect the other way counts as inactive or inconclusive.

How the values were obtained:
NIH3T3 = assay: qHTS assay to identify novel small-molecules to repurpose for Merkel cell carcinoma treatment (AID 1296009); conditions: MCC and control cell lines, CellTiter-Glo viability, 72 h; at 44.8 µM (top of the series) unless noted; further: nearly all actives have a fitted effect of over 60% in size
Outline: (§1)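 Viability readout: ATP luminescence (CellTiter-Glo) after 72 hr drug exposure at 37 degree celsius. Dose-response format was 8 points for NPC and 11 points for MIPE; data normalized to in-plate controls.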

UISO = assay: as above; conditions: MCC and control cell lines, CellTiter-Glo viability, 72 h; series mostly up to 46 µM
Outline: as §1

WaGa = assay: as above; conditions: MCC and control cell lines, CellTiter-Glo viability, 72 h; series mostly up to 46 µM
Outline: as §1

C33A = assay: Primary qHTS to identify gynecologic anti-cancer compounds using libraries of approved drugs and bioactive compounds (AID 1345084); conditions: Gynecologic cancer cell panel viability, ATPlite luminescence, 48 h; series mostly up to 57.5 µM; further: on the % scale 0 is the no-effect control and ±100 the full control effect; nearly all actives have a fitted effect of over 55% in size
Outline: (§2)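 ATP-based viability (ATPlite), 1,000 cells/well, 16 h pre-incubation, 48 h compound at 37 C, 5% CO2, 15 min RT before read.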

CAOV3 = assay: as above; conditions: Gynecologic cancer cell panel viability, ATPlite luminescence, 48 h; series mostly up to 57.5 µM
Outline: as §2

CASKI = assay: as above; conditions: Gynecologic cancer cell panel viability, ATPlite luminescence, 48 h; series mostly up to 57.5 µM
Outline: as §2

Es-2 = assay: as above; conditions: Gynecologic cancer cell panel viability, ATPlite luminescence, 48 h; series mostly up to 57.5 µM
Outline: as §2

HeLa = assay: as above; conditions: Gynecologic cancer cell panel viability, ATPlite luminescence, 48 h; series mostly up to 57.5 µM
Outline: as §2

Hek293T = assay: as above; conditions: Gynecologic cancer cell panel viability, ATPlite luminescence, 48 h, control line for the selectivity index; series mostly up to 57.5 µM
Outline: as §2

JEG-3 = assay: as above; conditions: Gynecologic cancer cell panel viability, ATPlite luminescence, 48 h; series mostly up to 57.5 µM
Outline: as §2

OV90 = assay: as above; conditions: Gynecologic cancer cell panel viability, ATPlite luminescence, 48 h; series mostly up to 57.5 µM
Outline: as §2

PA-1 = assay: as above; conditions: Gynecologic cancer cell panel viability, ATPlite luminescence, 48 h; series mostly up to 57.5 µM
Outline: as §2

SKOV3 = assay: as above; conditions: Gynecologic cancer cell panel viability, ATPlite luminescence, 48 h; series mostly up to 57.5 µM
Outline: as §2

Tov-21-G = assay: as above; conditions: Gynecologic cancer cell panel viability, ATPlite luminescence, 48 h; series mostly up to 57.5 µM
Outline: as §2

Tov112D = assay: as above; conditions: Gynecologic cancer cell panel viability, ATPlite luminescence, 48 h; series mostly up to 57.5 µM
Outline: as §2

[1] = Drug repurposing screens with cells derived from glioblastoma tumor samples (AID 1345199); conditions: GBM patient neurospheres viability, ATP luminescence, 48 h; further: nearly all actives have a fitted effect of over 40% in size; further: potency means the concentration at half of the fitted maximal effect; on activity, negative = cell killing: on the % scale 0 is the no-effect control and ±100 the full control effect
Outline: (§3)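 Primary testing used CD133+ neurospheres from four GBM patients, seven concentrations, 48 h exposure and ATP-based viability; confirmation added three slower-growing patient lines.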

astro = assay: as above; conditions: viability, ATP luminescence, 48 h; series mostly up to 45.9 µM
Outline: as §3

[2] = molecular target: Nuclear receptor subfamily 1 group I member 2 (Rattus norvegicus) (UniProt Q9R1A7); assay: qHTS assay for small molecule activators of the rat pregnane X receptor (rPXR) signaling pathway (AID 651751; call rule not given here; further: 0% is about no effect); conditions: rPXR reporter cells, luciferase (One-Glo), 24 h
Chain of Nuclear receptor subfamily 1 group I member 2 (Rattus norvegicus) (Q9R1A7 whole entry, looked up): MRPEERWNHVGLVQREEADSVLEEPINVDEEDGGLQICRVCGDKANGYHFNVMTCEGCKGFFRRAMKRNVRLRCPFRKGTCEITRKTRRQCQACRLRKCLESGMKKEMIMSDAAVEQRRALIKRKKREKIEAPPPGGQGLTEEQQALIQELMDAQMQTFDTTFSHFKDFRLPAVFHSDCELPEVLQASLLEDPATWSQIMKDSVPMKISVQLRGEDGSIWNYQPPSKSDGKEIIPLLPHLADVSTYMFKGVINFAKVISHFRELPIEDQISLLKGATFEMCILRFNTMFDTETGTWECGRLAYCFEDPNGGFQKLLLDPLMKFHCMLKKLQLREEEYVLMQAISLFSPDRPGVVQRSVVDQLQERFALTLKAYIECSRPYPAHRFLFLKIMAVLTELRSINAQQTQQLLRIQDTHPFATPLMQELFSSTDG

[3] = qHTS assay for small molecule activators of the human pregnane X receptor (PXR) signaling pathway (AID 720659; call rule not given here; further: 0% is about no effect)
[4] = at 45.9 µM (top of the series), tumour line B
[5] = at 45.9 µM (top of the series), tumour line D

CC(=O)C1CCOC1=O (configuration not stated)
inactive: outcome (NIH3T3) | Potency (UISO) | Potency (WaGa) | Potency (C33A) | outcome (CAOV3) | outcome (CASKI) | Potency (Es-2) | Potency (HeLa) | outcome (Hek293T) | outcome (JEG-3) | Potency (OV90) | Potency (PA-1) | outcome (SKOV3) | Potency (Tov-21-G) | Potency (Tov112D)

O=c1oc2ccccc2c(O)c1Cc1c(O)c2ccccc2oc1=O
inactive: outcome (NIH3T3) | Potency (UISO) | Potency (WaGa) | Potency (C33A) | outcome (CASKI) | Potency (Es-2) | Potency (HeLa) | outcome (Hek293T) | outcome (JEG-3) | Potency (OV90) | Potency (PA-1) | outcome (SKOV3) | Potency (Tov-21-G) | Potency (Tov112D) | activity, negative = cell killing ([1]; at 21.2 µM (top of the series), tumour line B) -21.7% | activity, negative = cell killing ([1]; at 21.2 µM (top of the series), tumour line D) -20.9% | activity, negative = cell killing ([1]; at 21.3 µM (top of the series), tumour line A) -20.4%

C#CC(O)(C=CCl)CC (configuration not stated)
inactive: outcome (NIH3T3) | Potency (UISO) | Potency (WaGa) | Potency (C33A) | outcome (CASKI) | Potency (Es-2) | Potency (HeLa) | outcome (Hek293T) | outcome (JEG-3) | Potency (OV90) | Potency (PA-1) | outcome (SKOV3) | Potency (Tov-21-G) | Potency (Tov112D)

CC1(C)C(C=C(Cl)Cl)C1C(=O)OC(C#N)c1cccc(Oc2ccccc2)c1 (configuration not stated)
active: Potency ([1]; tumour line A) 25.1 µM
inactive: outcome (NIH3T3) | Potency (UISO) | Potency (WaGa) | Potency (C33A) | outcome (CAOV3) | outcome (CASKI) | Potency (Es-2) | Potency (HeLa) | outcome (Hek293T) | outcome (JEG-3) | Potency (OV90) | Potency (PA-1) | outcome (SKOV3) | Potency (Tov-21-G) | Potency (Tov112D) | activity, negative = cell killing [1, 4] -16.8% | activity, negative = cell killing ([1]; at 46.1 µM (top of the series), tumour line C) -35.5% | Potency (astro)

Clc1ccc(C(c2ccc(Cl)cc2)C(Cl)(Cl)Cl)cc1
inactive: Potency (UISO) | Potency (WaGa) | Potency (C33A) | outcome (CAOV3) | outcome (CASKI) | Potency (Es-2) | Potency (HeLa) | outcome (Hek293T) | outcome (JEG-3) | Potency (OV90) | Potency (PA-1) | outcome (SKOV3) | Potency (Tov-21-G) | Potency (Tov112D)
active: Potency ([1]; tumour line A) 11.2 µM

C=C(C)[C@H]1CN[C@H](C(=O)O)[C@H]1CC(=O)O
inactive: outcome (NIH3T3) | Potency (UISO) | Potency (WaGa) | Potency (C33A) | outcome (CAOV3) | outcome (CASKI) | Potency (Es-2) | Potency (HeLa) | outcome (Hek293T) | outcome (JEG-3) | Potency (OV90) | Potency (PA-1) | outcome (SKOV3) | Potency (Tov-21-G) | Potency (Tov112D) | activity, negative = cell killing [1, 4] -14.8% | activity, negative = cell killing [1, 5] -15.4%

CCC(C)C(C)(COC(N)=O)COC(N)=O (configuration not stated)
inactive: outcome (NIH3T3) | Potency (UISO) | Potency (WaGa) | Potency (C33A) | outcome (CASKI) | Potency (Es-2) | Potency (HeLa) | outcome (Hek293T) | outcome (JEG-3) | Potency (OV90) | Potency (PA-1) | outcome (SKOV3) | Potency (Tov-21-G) | Potency (Tov112D)

COc1ccc2c3c1O[C@H]1[C@H](O)CC[C@H]4[C@@H](C2)N(C)CC[C@@]341
inactive: outcome (NIH3T3) inactive [at 92 µM] | Potency (UISO) | Potency (WaGa) | Potency (C33A) | outcome (CASKI) | Potency (Es-2) | Potency (HeLa) | outcome (Hek293T) | outcome (JEG-3) | Potency (OV90) | Potency (PA-1) | outcome (SKOV3) | Potency (Tov-21-G) | Potency (Tov112D) | activity, negative = cell killing ([1]; at 91.6 µM (top of the series), tumour line B) -15.1% | activity, negative = cell killing ([1]; at 91.6 µM (top of the series), tumour line D) -10.3% | Potency (astro)

CCCOC(=O)c1cncn1C(C)c1ccccc1 (configuration not stated)
inactive: Potency (UISO) | Potency (WaGa) | Potency (C33A) | outcome (CAOV3) | outcome (CASKI) | Potency (Es-2) | Potency (HeLa) | outcome (Hek293T) | outcome (JEG-3) | Potency (OV90) | Potency (PA-1) | outcome (SKOV3) | Potency (Tov-21-G) | Potency (Tov112D)

C[C@H]1[C@@H]2Cc3ccc(O)cc3[C@@]1(C)CCN2C
inactive: outcome (NIH3T3) inactive [at 231 µM] | Potency (UISO) | Potency (WaGa) | Potency (C33A) | outcome (CASKI) | Potency (Es-2) | Potency (HeLa) | outcome (Hek293T) | outcome (JEG-3) | Potency (PA-1) | outcome (SKOV3) | Potency (Tov-21-G) | Potency (Tov112D) | activity, negative = cell killing ([1]; at 231 µM (top of the series), tumour line B) -0.237% | activity, negative = cell killing ([1]; at 231 µM (top of the series), tumour line D) -19.7%
active: Potency ([1]; tumour line A) 112 µM

Nc1ccc([As](=O)(O)O)cc1
inactive: outcome (NIH3T3) | Potency (UISO) | Potency (WaGa) | Potency (C33A) | outcome (CAOV3) | outcome (CASKI) | Potency (Es-2) | Potency (HeLa) | outcome (Hek293T) | outcome (JEG-3) | Potency (OV90) | Potency (PA-1) | Potency (Tov-21-G) | Potency (Tov112D) | activity, negative = cell killing [1, 4] -5.35% | activity, negative = cell killing [1, 5] -5.12% | activity, negative = cell killing ([1]; at 46 µM (top of the series), tumour line A) -21.8% | Potency (astro) | max response [2] 3.51% | outcome [3]

C[N+]1(CCF)[C@@H]2CC[C@H]1CC(OC(=O)C(O)(c1ccccc1)c1ccccc1)C2 (some centres not stated)
active: Potency ([1]; tumour line A) 11.2 µM
inactive: outcome (NIH3T3) | Potency (UISO) | Potency (WaGa) | Potency (C33A) | outcome (CAOV3) | outcome (CASKI) | Potency (Es-2) | Potency (HeLa) | outcome (Hek293T) | outcome (JEG-3) | Potency (OV90) | Potency (PA-1) | outcome (SKOV3) | Potency (Tov-21-G) | Potency (Tov112D) | activity, negative = cell killing [1, 4] -12.6% | activity, negative = cell killing [1, 5] -18.1%

CCCCC/C=C\C/C=C\C/C=C\C/C=C\CCCC(=O)NCC(=O)O
inactive: outcome (NIH3T3) | Potency (UISO) | Potency (WaGa) | Potency (C33A) | outcome (CASKI) | Potency (Es-2) | Potency (HeLa) | outcome (Hek293T) | outcome (JEG-3) | Potency (OV90) | Potency (PA-1) | Potency (Tov-21-G) | Potency (Tov112D) | activity, negative = cell killing ([1]; at 4.17 µM (top of the series), tumour line A) -24.5% | activity, negative = cell killing ([1]; at 4.17 µM (top of the series), tumour line B) -4.38% | activity, negative = cell killing ([1]; at 4.17 µM (top of the series), tumour line D) -5.18%

C=CCC1(C(C)CC)C(=O)NC(=O)NC1=O (configuration not stated)
inactive: outcome (NIH3T3) | Potency (UISO) | Potency (WaGa) | Potency (C33A) | outcome (CAOV3) | outcome (CASKI) | Potency (Es-2) | Potency (HeLa) | outcome (Hek293T) | outcome (JEG-3) | Potency (OV90) | Potency (PA-1) | outcome (SKOV3) | Potency (Tov-21-G) | Potency (Tov112D)
